Measured values from PubChem BioAssay (EPA / NIEHS).
Inconclusive results are not listed. Calls of active or inactive are those of the source. The calls were made as follows, unless noted: active = hit-call score of the fitted dose curve at least 0.9, where 1 is the maximum; inactive = score below 0.9.

Columns and labels:
[1] = ATG_XTT_Cytotoxicity: Cytotoxicity Assessment in the Attagene TRANS-FACTORIAL HepG2 Assay (AID 2283584; active = hit-call score of the fitted dose curve at least 0.9, where 1 is the maximum)
Procedure, shortened: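 Transfect HepG2 with GAL4-UAS reporter units, dose compound, incubate 24 h, then measure viable cell number by XTT. Fit concentration response against DMSO baseline.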

[2] = read-out: solute carrier (SLC22A1), SLC22A1 (gene 6580); experiment: LTEA_HepaRG_SLC22A1: Life Technologies and Expression Analysis (LTEA) Assay for solute carrier (SLC22A1) using HepaRG (AID 2283524); details: mRNA level, 48 h; actives raise or lower the signal
Procedure, shortened: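 Human HepaRG cells were plated 48 h, switched to serum-free induction medium, then exposed in duplicate for 48 h to 8-point half-log series from 100 uM in 0.5% DMSO. SLC22A1 mRNA measured by qRT-PCR, normalized to ACTB/GAPDH/POLR2A, fitted bidirectionally versus DMSO.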

[3] = read-out: Pyruvate Dehydrogenase Kinase 4 (PDK4), PDK4 (gene 5166); experiment: LTEA_HepaRG_PDK4: Life Technologies and Expression Analysis (LTEA) Assay for Pyruvate Dehydrogenase Kinase 4 (PDK4) using HepaRG (AID 2283525); details: mRNA level, 48 h; actives raise or lower the signal
Procedure, shortened: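 Differentiated human HepaRG cells, pre-cultured 48 h, were exposed in duplicate for 48 h in serum-free induction medium to eight half-log concentrations up to 100 uM in 0.5% DMSO. PDK4 mRNA was quantified by qRT-PCR, normalized to ACTB, GAPDH and POLR2A, bidirectional fitting versus DMSO.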

[4] = read-out: NAD(P)H dehydrogenase [quinone] 1 (NQO1), NQO1 (gene 1728); experiment: LTEA_HepaRG_NQO1: Life Technologies and Expression Analysis (LTEA) Assay for NAD(P)H dehydrogenase [quinone] 1 (NQO1) using HepaRG (AID 2283526); details: mRNA level, 48 h; actives raise or lower the signal
Procedure, shortened: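 Differentiated HepaRG cells, plated 48 h and then switched to serum-free induction medium, were exposed in duplicate for 48 h to 8-point half-log concentrations up to 100 uM in 0.5% DMSO. mRNA measured by qRT-PCR, normalized to ACTB, GAPDH, POLR2A; bidirectional fit versus DMSO.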

[5] = read-out: Nuclear factor erythroid 2-related factor 2 (Homo sapiens) (UniProt Q16236); experiment: LTEA_HepaRG_NFE2L2: Life Technologies and Expression Analysis (LTEA) Assay for Nuclear factor erythroid 2-related factor 2 (NFE2L2) Transcription Factor using HepaRG (AID 2283527); details: mRNA level, 48 h; actives raise or lower the signal;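 also: TaqMan qRT-PCR transcript level normalised to ACTB GAPDH and POLR2A housekeeping genes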
Procedure, shortened: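 Differentiated human HepaRG cells in serum-free induction medium were exposed for 48 h to eight concentrations (top 100 uM, half-log dilutions, 0.5% DMSO), in duplicate. NFE2L2 mRNA was quantified by TaqMan qRT-PCR, normalized to ACTB, GAPDH and POLR2A, with bidirectional fitting versus DMSO.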

[6] = read-out: succinate dehydrogenase complex iron sulfur subunit B (SDHB), SDHB (gene 6390); experiment: LTEA_HepaRG_SDHB: Life Technologies and Expression Analysis (LTEA) Assay for succinate dehydrogenase complex iron sulfur subunit B (SDHB) using HepaRG (AID 2283528); details: mRNA level, 48 h; actives raise or lower the signal
Procedure, shortened: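 Readout is SDHB transcript level by qRT-PCR, normalised to three housekeeping genes and fitted bidirectionally against 0.5% DMSO vehicle. Human HepaRG cells were treated for 48 h at up to 100 uM.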

[7] = read-out: Signal transducer and activator of transcription 3 (Homo sapiens) (UniProt P40763); experiment: LTEA_HepaRG_STAT3: Life Technologies and Expression Analysis (LTEA) Assay for Signal transducer and activator of transcription (STAT3) using HepaRG (AID 2283529); details: mRNA level, 48 h; actives raise or lower the signal
Procedure, shortened: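 Differentiated human HepaRG cells in serum-free induction medium were exposed in duplicate for 48 h to eight half-log concentrations up to 100 uM in 0.5% DMSO. STAT3 mRNA was quantified by TaqMan qRT-PCR, normalized to ACTB, GAPDH and POLR2A, and fitted bidirectionally against DMSO.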

[8] = read-out: solute carrier (SLCO1B1), SLCO1B1 (gene 10599); experiment: LTEA_HepaRG_SLCO1B1: Life Technologies and Expression Analysis (LTEA) Assay for solute carrier (SLCO1B1) using HepaRG (AID 2283530); details: mRNA level, 48 h; actives raise or lower the signal
Procedure, shortened: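 Gain or loss of SLCO1B1 mRNA is fitted against the 0.5% DMSO vehicle in human HepaRG liver cells treated 48 h at up to 100 uM in half-log steps. Expression comes from qRT-PCR normalized to endogenous controls.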

[9] = read-out: sulfotransferase 2A1 (SULT2A1), SULT2A1 (gene 6822); experiment: LTEA_HepaRG_SULT2A1: Life Technologies and Expression Analysis (LTEA) Assay for sulfotransferase 2A1 (SULT2A1) using HepaRG (AID 2283531); details: mRNA level, 48 h; actives raise or lower the signal
Procedure, shortened: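 Cells were plated and cultured 48 h, switched to serum-free induction medium, then dosed in duplicate for 48 h (8 concentrations, max 100 uM). RNA was isolated and SULT2A1 expression measured by qRT-PCR; gain or loss of signal fitted relative to DMSO.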

[10] = read-out: Transforming Growth Factor (TGFA), TGFA (gene 7039); experiment: LTEA_HepaRG_TGFA: Life Technologies and Expression Analysis (LTEA) Assay for Transforming Growth Factor (TGFA) using HepaRG (AID 2283532); details: mRNA level, 48 h; actives raise or lower the signal
Procedure, shortened: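 Differentiated human HepaRG cells, plated 48 h then switched to serum-free induction medium, were exposed in duplicate for 48 h to 8-point half-log series from 100 uM in 0.5% DMSO. TGFA mRNA measured by qRT-PCR, normalized to ACTB/GAPDH/POLR2A, bidirectional fit versus DMSO.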

[11] = read-out: Transforming Growth Factor (TGFB1), TGFB1 (gene 7040); experiment: LTEA_HepaRG_TGFB1: Life Technologies and Expression Analysis (LTEA) Assay for Transforming Growth Factor (TGFB1) Transporter using HepaRG (AID 2283533); details: mRNA level, 48 h; actives raise or lower the signal
Procedure, shortened: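 Expression change of TGFB1 in human HepaRG cells is measured after a 48 h chemical exposure, up to 100 uM in 0.5% DMSO vehicle. Curves are fitted in both directions relative to the DMSO baseline.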

TIMP1, TIMP1 (gene 7076) = experiment: LTEA_HepaRG_TIMP1: Life Technologies and Expression Analysis (LTEA) Assay for TIMP1 using HepaRG (AID 2283534); details: mRNA level, 48 h; actives raise or lower the signal;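 also: TaqMan qRT-PCR signal normalized to ACTB GAPDH and POLR2A housekeeping genes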
Procedure, shortened: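 We dosed human liver HepaRG cultures for 48 hours with up to 100 uM test chemical and measured TIMP1 expression by qRT-PCR. Activity in either direction is fitted relative to the 0.5% DMSO vehicle.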

[12] = read-out: Tumor necrosis factor receptor 1 (TNFRSF1A), TNFRSF1A (gene 7132); experiment: LTEA_HepaRG_TNFRSF1A: Life Technologies and Expression Analysis (LTEA) Assay for Tumor necrosis factor receptor 1 (TNFRSF1A) using HepaRG (AID 2283535); details: mRNA level, 48 h; actives raise or lower the signal
Procedure, shortened: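 Expression of TNFRSF1A in human HepaRG liver cells was measured by qRT-PCR 48 h after chemical dosing (maximum 100 uM). Bidirectional curve fitting used 0.5% DMSO as baseline.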

[13] = read-out: Thyroid Hormone Responsive (THRSP), THRSP (gene 7069); experiment: LTEA_HepaRG_THRSP: Life Technologies and Expression Analysis (LTEA) Assay for Thyroid Hormone Responsive (THRSP) using HepaRG (AID 2283536); details: mRNA level, 48 h; actives raise or lower the signal
Procedure, shortened: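 Differentiated human HepaRG cells were exposed in duplicate for 48 h in serum-free induction medium to eight concentrations (top 100 uM, half-log steps, 0.5% DMSO). Expression was quantified by TaqMan qRT-PCR, normalized to ACTB, GAPDH and POLR2A, with bidirectional fitting against DMSO.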

[14] = read-out: Cellular tumor antigen p53 (Homo sapiens) (UniProt P04637); experiment: LTEA_HepaRG_TP53: Life Technologies and Expression Analysis (LTEA) Assay for Tumor Protein P53 (TP53) using HepaRG (AID 2283537); details: mRNA level, 48 h; actives raise or lower the signal
Procedure, shortened: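 Read-out is TP53 transcript level by microfluidic qRT-PCR, normalised to three housekeeping genes and fitted bidirectionally against DMSO. Human HepaRG cells received compounds for 48 h, highest concentration 100 uM.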

[15] = read-out: UDP glucuronosyltransferase (UGT1A1), UGT1A1 (gene 54658); experiment: LTEA_HepaRG_UGT1A1: Life Technologies and Expression Analysis (LTEA) Assay for UDP glucuronosyltransferase (UGT1A1) using HepaRG (AID 2283538); details: mRNA level, 48 h; actives raise or lower the signal
Procedure, shortened: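 Differentiated human HepaRG cells in serum-free induction medium were exposed in duplicate for 48 h to eight half-log concentrations up to 100 uM in 0.5% DMSO. UGT1A1 mRNA was quantified by TaqMan qRT-PCR, normalized to ACTB, GAPDH and POLR2A, and fitted bidirectionally against DMSO.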

[16] = read-out: UDP glucuronosyltransferase (UGT1A6), UGT1A6 (gene 54578); experiment: LTEA_HepaRG_UGT1A6: Life Technologies and Expression Analysis (LTEA) Assay for UDP glucuronosyltransferase (UGT1A6) using HepaRG (AID 2283539); details: mRNA level, 48 h; actives raise or lower the signal
Procedure, shortened: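 Endpoint is UGT1A6 transcript induction or loss in a human liver cell line, quantified by TaqMan qRT-PCR 48 h after dosing. Concentrations ran from 100 uM downward in half-log steps in 0.5% DMSO; activity was fitted in both directions versus vehicle.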

[17] = read-out: X-box binding protein 1 (XBP1), XBP1 (gene 7494); experiment: LTEA_HepaRG_XBP1: Life Technologies and Expression Analysis (LTEA) Assay for X-box binding protein 1 (XBP1) using HepaRG (AID 2283540); details: mRNA level, 48 h; actives raise or lower the signal
Procedure, shortened: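 Human HepaRG monolayers receive test chemical for 48 h across an eight-point half-log series starting at 100 uM. XBP1 mRNA gain or loss is scored against DMSO by qRT-PCR.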

[18] = LTEA_HepaRG_LDH_cytotoxicity: Cytotoxicity Assessment in the Life Technologies and Expression Analysis (LTEA) Assay (AID 2283563; active = hit-call score of the fitted dose curve at least 0.9, where 1 is the maximum)
Procedure, shortened: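 Human HepaRG hepatic cells are treated with test chemicals for 48 h at up to 100 uM in 0.5% DMSO. Cytotoxicity is scored from medium LDH against the vehicle control.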

[19] = TOX21_p53_BLA_p2_viability: Viability Assessment in the Tox21 HCT-116 p53 Agonism Beta-lactamase Assay, Phase 2 (AID 2283591; active = hit-call score of the fitted dose curve at least 0.9, where 1 is the maximum;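 also: compound exposure lasted 16 h at 37 °C; actives lower the ATP signal meaning cytotoxicity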)
Procedure, shortened: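 HCT-116 p53-bla cells (4000/well) rested 5 h at 37C, then received compounds in DMSO (217-fold dilution) for 16 h at 37C, 5% CO2. After the CCF4 read, CellTiter-Glo was added; ATP luminescence was read after 30 min at room temperature.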

Measured: AC50

Sequence of Cellular tumor antigen p53 (Homo sapiens) (P04637 whole entry, looked up): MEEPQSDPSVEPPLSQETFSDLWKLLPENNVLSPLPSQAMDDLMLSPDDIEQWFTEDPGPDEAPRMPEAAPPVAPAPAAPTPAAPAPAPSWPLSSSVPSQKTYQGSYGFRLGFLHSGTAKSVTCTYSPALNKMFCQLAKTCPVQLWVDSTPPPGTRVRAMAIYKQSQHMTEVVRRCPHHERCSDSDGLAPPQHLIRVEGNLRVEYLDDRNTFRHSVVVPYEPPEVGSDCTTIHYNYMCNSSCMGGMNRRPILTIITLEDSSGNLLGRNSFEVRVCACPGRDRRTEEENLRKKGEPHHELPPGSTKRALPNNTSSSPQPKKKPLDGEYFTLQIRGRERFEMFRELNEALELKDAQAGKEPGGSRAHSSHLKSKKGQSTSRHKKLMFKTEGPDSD
Sequence of Signal transducer and activator of transcription 3 (Homo sapiens) (P40763 whole entry, looked up): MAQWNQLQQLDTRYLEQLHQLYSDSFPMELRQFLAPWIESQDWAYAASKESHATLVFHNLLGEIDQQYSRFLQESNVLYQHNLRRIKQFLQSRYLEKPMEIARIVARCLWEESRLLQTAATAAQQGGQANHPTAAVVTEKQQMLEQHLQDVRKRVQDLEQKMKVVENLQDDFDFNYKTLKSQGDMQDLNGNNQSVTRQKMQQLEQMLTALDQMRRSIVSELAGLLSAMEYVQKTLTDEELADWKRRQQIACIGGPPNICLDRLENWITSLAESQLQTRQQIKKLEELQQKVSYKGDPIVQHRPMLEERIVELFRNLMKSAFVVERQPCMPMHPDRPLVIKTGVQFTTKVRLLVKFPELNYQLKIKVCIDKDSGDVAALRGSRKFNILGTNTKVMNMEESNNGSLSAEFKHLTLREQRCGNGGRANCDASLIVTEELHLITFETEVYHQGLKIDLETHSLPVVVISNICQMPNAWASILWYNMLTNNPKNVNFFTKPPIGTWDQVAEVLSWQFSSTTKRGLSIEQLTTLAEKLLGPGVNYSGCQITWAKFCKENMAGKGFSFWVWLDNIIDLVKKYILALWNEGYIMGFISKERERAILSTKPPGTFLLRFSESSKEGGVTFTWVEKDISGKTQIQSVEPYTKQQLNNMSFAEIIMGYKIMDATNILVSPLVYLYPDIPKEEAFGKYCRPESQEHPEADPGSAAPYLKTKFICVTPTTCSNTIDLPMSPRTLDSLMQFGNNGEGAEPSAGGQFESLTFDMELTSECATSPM
Sequence of Nuclear factor erythroid 2-related factor 2 (Homo sapiens) (Q16236 whole entry, looked up): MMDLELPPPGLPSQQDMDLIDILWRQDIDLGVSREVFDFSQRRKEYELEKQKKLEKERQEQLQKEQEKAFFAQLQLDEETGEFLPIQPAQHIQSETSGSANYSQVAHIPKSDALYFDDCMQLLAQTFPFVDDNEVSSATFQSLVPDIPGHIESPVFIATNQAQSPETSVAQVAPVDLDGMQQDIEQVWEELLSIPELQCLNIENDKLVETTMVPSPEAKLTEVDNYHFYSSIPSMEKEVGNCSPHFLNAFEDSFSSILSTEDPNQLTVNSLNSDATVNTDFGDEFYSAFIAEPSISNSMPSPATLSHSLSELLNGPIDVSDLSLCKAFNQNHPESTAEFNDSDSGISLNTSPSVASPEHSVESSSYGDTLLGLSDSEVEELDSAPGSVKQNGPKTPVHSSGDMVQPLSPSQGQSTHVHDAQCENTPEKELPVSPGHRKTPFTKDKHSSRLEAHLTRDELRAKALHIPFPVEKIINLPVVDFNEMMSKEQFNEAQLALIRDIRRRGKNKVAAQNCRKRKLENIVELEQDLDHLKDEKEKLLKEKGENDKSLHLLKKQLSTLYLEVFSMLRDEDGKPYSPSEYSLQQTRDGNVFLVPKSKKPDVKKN

CCOB(OCC)OCC
inactive: [1]

C=CC(=O)NCOCCCC
inactive: [1]

C1CNCCN1
inactive: [2] | [3] | [4] | [5] | [6] | [7] | [8] | [9] | [10] | [11] | TIMP1, TIMP1 (gene 7076) | [12] | [13] | [14] | [15] | [16] | [17] | [18] | [1] | [19]

C1CCSC1
inactive: [1]

CC1(C)C(=O)N(CO)C(=O)N1CO
inactive: [1]

CC/C=C\CCOC(=O)c1ccccc1O
inactive: [1]

Cc1ccc([N+](=O)[O-])cc1N
active: [13] 13.3 µM | [15] 50 µM
inactive: [2] | [3] | [4] | [5] | [6] | [7] | [8] | [9] | [10] | [11] | TIMP1, TIMP1 (gene 7076) | [12] | [14] | [16] | [17] | [18] | [1]

CCCCC/C=C\C/C=C\CCCCCCCC(=O)O
inactive: [1]

CCCCCCCCCCCC(C)=O
inactive: [1]

C=Cc1ccc(OC(C)=O)cc1
inactive: [1]

CCC(C)C(=O)OC (configuration not stated)
inactive: [1]

CC(C)c1ccc2ncccc2c1
inactive: [1]

CO[Si](CCCS)(OC)OC
inactive: [1]

CC/C=C\C/C=C\C/C=C\CCCCCCCC(=O)OC
inactive: [1]

CCCC=C(C=O)CC
inactive: [1]
